Data on 35 compounds can be found in PubChem BioAssay (Tox21).

Results filed as inconclusive are left out. Calls of active or inactive are those of the source. The call rests on the fitted dose curve; in most records, active means well fitted curve in the direction sought with a large enough effect in the signal ratio in the repeat runs (not every such curve was filed as active); inconclusive means weak or mixed curves, or a change in a side signal; inactive means no such curve, though single readings can be large or run the other way; the % refers to the signal ratio.

The test in a line: qHTS assay to identify small molecule agonists of the NFkB signaling pathway (AID 1159509). Particulars: NFkB-bla ME-180 cells, beta-lactamase FRET ratio, 5 h; series mostly up to 61 µM. Put shortly: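 Readout: FRET fluorescence, 405 nm excitation, 460/530 nm emission; beta-lactamase expression disrupts FRET. Cells: ME-180 stably carrying NF-kB-driven bla reporter. Compound exposure 5 hr, 37 C, 5% CO2.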
Consider `Nc1cc(C(Cl)=C(Cl)Cl)c(S(N)(=O)=O)cc1S(N)(=O)=O`, for which the outcome was inactive.

Take `CCCCOCC(C)OCC(C)O` (stereo not given): the outcome was inactive.

With `CC(C)=CC(=O)O`, the result was inactive.

`CN(C)CCOC(c1ccc(Cl)cc1)c1ccccn1` (stereo not given): the result was inactive.

Take `Cc1ccc(N)cc1[N+](=O)[O-]`: the outcome was inactive.

Consider `Cc1nccn1CC1CCc2c(c3ccccc3n2C)C1=O` (stereo not given), for which the result was inactive.

For the compound `C=C(C)C(=O)OCCC(C)OC(=O)C(=C)C` (stereo not given), the outcome was inactive.

For the compound `CCCCCCCCCCCCCCCCCCOCC(O)CO` (stereo not given), the result was inactive.

Take `Cc1ccccc1C(=O)O`: the result was inactive.

Consider `CCN(CC)C(=O)c1ccc(O)c(OC)c1`, for which the outcome was inactive.

Turning to `C#CC(C)(O)CC(C)C` (stereo not given), the result was inactive.

Take `CO`: the outcome was inactive.

Take `C/C=C1\C(=O)C[C@H]2[C@@H]3CCC4=CC(=O)CC[C@]4(C)[C@H]3CC[C@]12C`: the result was inactive.

On to `COc1cc(O)cc(O)c1`, for which the outcome was inactive.

For `Oc1cc(O)c2c(c1)O[C@H](c1ccc(O)c(O)c1)[C@H](O)C2`, the outcome was inactive.

Regarding `COc1cc(C(=O)N2CCOCC2)cc(OC)c1OC`, the outcome was inactive.

With `CCCCc1ccc2cccc(S(=O)(=O)O)c2c1`, the outcome was inactive.

Turning to `Nc1ncnc2c1ncn2Cc1c(F)cccc1Cl`, the outcome was inactive.

As to `c1ccc(CCCc2ccccn2)cc1`, the result was inactive.

With `O=C(CCOCCOCCOCCOCCC(=O)Nc1c(I)cc(I)c(C(=O)O)c1I)Nc1c(I)cc(I)c(C(=O)O)c1I`, the result was inactive.

`CC1=CCC2C(C1)C2(C)C` (stereo not given): the outcome was inactive.

Turning to `CCO[Si](C)(OCC)OCC`, the result was inactive.

As for `CC(C)c1ccc2oc3nc(N)c(C(=O)O)cc3c(=O)c2c1`, the result was inactive.

As to `N#CCN(CC#N)CCN(CC#N)CC#N`, the outcome was inactive.

In the case of `Cc1c(C)n(CCN(C)C)c2ccc(C(=O)OCCN(C)C)cc12`, the outcome was inactive.

As to `CCCCCN(CCCCC)C(=O)C(CCC(=O)O)NC(=O)c1ccc(Cl)c(Cl)c1` (stereo not given), the result was inactive.

On to `NC(=O)c1c(Cl)cccc1Cl`, for which the result was inactive.

With `C=CCn1c(=O)n([C@@H]2O[C@H](CO)[C@@H](O)[C@H]2O)c2nc(N)[nH]c(=O)c21`, the result was inactive.

For `C1CCCCCCCCCCC1`, the outcome was inactive.

As for `CCCC(C)C(=O)O` (stereo not given), the outcome was inactive.

In the case of `NS(=O)(=O)c1cc(C2(O)NC(=O)c3ccccc32)ccc1Cl` (stereo not given), the result was inactive.

As for `C=CC(=O)N1CCOCC1`, the result was inactive.

Regarding `CCCCCCCCCCC1CO1` (stereo not given), the result was inactive.

`OC1OC[C@@H](O)[C@H](O)[C@H]1O` (stereo not given in full): the result was inactive.

`CC(C)=CCC/C(C)=C/C(=O)O`: the result was inactive.
